Laboratory results: PubChem BioAssay (NCI)
This is part of a sample that, as a whole, favours compounds with a hit. Of some 83,000 tested, about 20% had one in any assay.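 Note: values are percent growth. 100 is the growth of untreated cells, values between 100 and 0 indicate rising inhibition; between -100 and 0 indicates cell death.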 Calls of active or inactive are those of the source. Rule for the calls: active = growth percent below 10; inactive = the rest.

Tested on: LOX IMVI melanoma
Experiment: NCI-60 one-dose screen, 48 h (100 = growth as untreated, 0 = no growth, -100 = all killed)
Settings: 10 µM unless noted

SMILES | growth
CC(C)(C)c1cc(-c2nc3ccc(N4CCN(CCO)CC4)cc3[nH]2)cc(C(C)(C)C)c1O | -35.5% (active)
Clc1ccc(/C=C/c2nc(N3CCOCC3)c3nc(Cl)c(Cl)cc3n2)cc1 | 99.8% (inactive)
CCOC(=O)/C=C\C(=O)NC(N)=O | 91.8% (inactive)
CCC#CC[C@H]1C/C=C2/C(=O)C=C[C@@H]2C/C=C\CCCC(=O)O1 | -55.8% (active)
O=C(Cc1c(F)cccc1Cl)Nc1ccc(S(=O)(=O)Nc2ncccn2)cc1 | 92.9% (inactive)
C=CCc1cc(Cl)cc2c(OC(C)=O)c(C(C)=O)c(-c3ccccc3)nc12 | 97.3% (inactive)
Cc1c(C(=O)NCc2ccccc2)[n+](=O)c2cc(F)ccc2n1[O-] | 97.4% (inactive)
C=CCOc1cccc(/C=C/C(=O)c2sc(Nc3cccnc3)nc2C)c1 | 32.9% (inactive)
COc1ccc(C(=O)c2cc(OC)c(OC)c(OC)c2)cc1/C=C/C(=O)c1ccc2c(c1)OCO2 | -36.5% (active)
CCN(CC)S(=O)(=O)c1ccc2[nH]c(=O)cc(C(=O)Nc3ccc(OC)cc3OC)c2c1 | 106% (inactive)
O=C(Nc1cc(C(F)(F)F)cc(C(F)(F)F)c1)Nc1ccc(OCc2nnc(-c3ccc(Cl)cc3)o2)c(F)c1 | 3.82% (active)
O=C1CCCCN1CCCCC#Cc1ccccc1C#Cc1ccccn1 | 96.8% (inactive)
COc1ccc2c(c1)C=CC(C#N)N2C(=O)c1ccccc1 (stereo not given) | 20% (inactive)
CC1(C)OC2COC3(C(=O)O)OC(C)(C)OC3C2O1 (stereo not given) | 95.6% (inactive)
COc1cc(C2C=C(C)N=C3SC(C)=NN32)cc(OC)c1OC (stereo not given) | 96.3% (inactive)
